Experimental data published in PubChem BioAssay AID526 (National Center for Advancing Translational Sciences (NCATS), 2006).
Out of some 67,000 compounds screened, fewer than 10 were called active. The list is a sample of the results. A number with no mark means an inactive call. Calls follow the shape of the dose curve; as a rule, active = well fitted activation curve with a large enough effect (not every such curve was filed as active); inconclusive = small, poorly fitted or top-dose-only effect, or another doubt; inactive = no such curve, though single readings can be large or run the other way.

Test: Ubiquitin-GFP Assay
Settings: Ubiquitin-GFP reporter cells, proteasome inhibition, GFP fluorescence, untreated = 0%, 10 µM MG-132 = 100%; series mostly up to 45.9 µM; activation (GFP accumulation): at the top concentration
Source text: NIH Chemical Genomics Center [NCGC]
NIH Molecular Libraries Screening Centers Network [MLSCN]
The ubiquitin-proteasome pathway is present within all eukaryotic cells and plays roles in normal cellular functions and disease-related dysfunction. Proteins are tagged with a poly-ubiquitin chain that targets them for the proteasome, a multimeric protease, that degrades the protein into peptides and free ubiquitin. The proteasome has a key role in regulating cell cycle and growth and is known to control the levels of cyclins and CDK inhibitors as well as tumor suppressor proteins. Additionally, the activation of NF- B is controlled by ubiquitin-labeling and degradation of the inhibitory protein I B . […] With this in mind, proteasome inhibitors such as MG-132 and PS-341 have been used to inhibit tumor cell growth.
A cellular assay for ubiquitin-proteasome function was used to find chemical probes of this pathway. The assay used an ubiquitin-GFP construct expressed in U2OS cells (BioImage). Under basal conditions little GFP can be detected as it is degraded by the proteasome. However, treatment of the cells with a proteasome inhibitor such as MG-132 results in a rise in GFP levels that can be detected in as little as four hours. We used the Acumen-Explorer laser plate cytometer having a 488 nm laser as an excitation light source to detect the GFP. Compounds were screened in 1536-well plates using qHTS with a concentration-titration series range that varied from 46 uM to 2.9 nM.
NCGC Assay Protocol Summary:
Cells (U20S ps 2042) expressing ubiquitin (G76V-GFP) were maintained in DMEM with Glutamax-1 and high glucose, 10% FBS, 1% (v/v) penicillin-streptomycin, 0.5 mg/mL Geneticin (G418). The cells were seeded in 1536-well plates using a solenoid-based dispenser at 700 cells/5ul in DMEM medium with Glutamax-1 and high glucose containing 0.5% FBS, w/o phenol red, 25 mM HEPES. The plates were incubated at 37 °C/5% CO2 overnight. Then 23 nl of MG-132 in DMSO was added to the control wells at a final concentration of 10 uM. Next, 23 nL of library compounds in DMSO were added to the sample wells. The plates were incubated for 4 hrs at 37 °C/5% CO2. Following this incubation the plates were read on the Acumen using a cell object definition of 15 to 100 um in width and depth and a window of Total Intensity of between 77,200 and 2,720,000 FLU to enumerate GFP-expressing cells.
The %Activity was determined from the basal and MG-132 treated control wells. %Activity was determined by normalizing to the difference in signal between basal cells (0% Activity) and cells incubated with 10 uM of the proteasome inhibitor MG-132 (100% Activity). Concentration-response curves were fitted to the signals arising from the GFP fluorescence.
Assay Protocol Summary Table
Sequence Parameter Value Description
2. Time O/N 37C incubation
4. Compound 23 nL Libraries (46 uM to 2.9 nM)
5. Time 4 hr 37C incubation
6. Detector Acumen Total Intensity, GFP fluorescence (488 ex/515 em)
Keywords: NIH Roadmap, MLSCN, MLI, MLSMR, BioImage, proteasome, ubiquitin-GFP, qHTS, NCGC

SMILES | activation (GFP accumulation)
Cc1cc(=O)n2nc(N3CCCC(C(=O)N4CCN(C)CC4)C3)sc2n1 (stereo not drawn) | -0.855%
CN(C)C(=O)/N=N\C(=O)N(C)C | 0.779%
CCCC(CCC(=O)OC)(C(=O)OCC)c1csc(N)n1 (stereo not drawn) | -4.11%
O=C(CSC1=NCCS1)Nc1nc(-c2ccccc2)cs1 | -15.6%
COc1ccc(OC)c(C(=O)CSc2nnc(-c3cccs3)o2)c1 | 0%
Cc1ccc2cccc(O)c2[n+]1[O-] | -6.52%
COc1ccc(OC)c(NC(=O)CSc2nc3cccnc3n2C)c1 | -1.06%
CCCCC(=O)Nc1ccc(C(=O)NCCCn2ccnc2)cc1 | -2.04%
CN1[C@H]2CC(OC(=O)[C@@H](CO)c3ccccc3)C[C@H]1[C@H]1O[C@H]12 (stereo partly drawn) | 0.807% [at 20.5 µM]
Nc1ccc2c3c(cccc13)C(=O)NC2=O | -1.64%
Cc1ccc(Cn2ccc(NC(=O)C3C4CCC(C4)C3C(=O)O)n2)cc1 (stereo not drawn) | 13.5%
Cc1cccc(N2CCN(Cc3c(C)n(C)n(-c4ccccc4)c3=O)CC2)c1C | -18.2% [at 9.17 µM]
Cc1onc(-c2ccccc2Cl)c1C(=O)NCCn1ccc2ccccc21 | 16%
CCOC(=O)c1cc(-c2ccc(Cl)s2)nc2c1c(C)nn2C | -2.17%
COc1nc(NCc2ccc(Cl)cc2)nc(OC)n1 | -9.93% [at 9.17 µM]
COc1ccc(-c2cc(C(F)(F)F)nc(SCCC(=O)NCc3ccco3)n2)cc1 | -4.87%
COC(=O)C(C)Sc1ccc2nnc(-c3cccc(F)c3)n2n1 (stereo not drawn) | 11.7%
CCNc1ncc2nc(CCc3ccccc3)c(=O)n(-c3ccc(OC)cc3)c2n1 | -0.0408%
Cc1nnc(C)n1/N=C/c1ccc(C(C)C)cc1 | 1.85%
O=C(CN1CCN(C2CCCCC2)CC1)Nc1ccccc1N1CCCCC1 | -0.833%
CS(=O)(=O)N1CCC2(CCN(c3ccncc3)CC2)CC1 | -4.81%
COc1ccccc1NC(=O)CSc1nnc(Cc2cccn2C)n1-c1ccc(F)cc1 | 6.14%
CNC(=O)CN1C(=O)c2ccccc2S1(=O)=O | 12.9%
Oc1c(CN2CCOCC2)ccc(CN2CCOCC2)c1O | -4.99% [at 9.17 µM]

SMILES | activation (GFP accumulation)
Cc1cc(C)c2nc3c(c([C@H](O)[C@@H]4CCCCN4)c2c1)CC/C3=C/c1ccc(Cl)cc1 | 1.75% [at 9.17 µM]
O=C(Nc1c[nH]c(=O)[nH]c1=O)Oc1ccccc1 | 7.84% [at 9.17 µM]
CC(=O)Nc1nc(C)c(Cc2ccccc2)c(=O)[nH]1 | -8.77%
O=C(NC(c1ccccc1)c1ccccc1)N1CCN(CCO)CC1 | -0.276%
O=C(c1cnccn1)N1CCC2(CCN(Cc3cc(C(F)(F)F)cc(C(F)(F)F)c3)CC2)CC1 | -15.1%
CC1(C)NC(=O)N(CCOc2cccc(Oc3ccccc3)c2)C1=O | 15%
Cc1ccccc1NC(=O)c1cnn(-c2ccccc2)c1NC(=O)c1ccco1 | -3.93%
c1ccc(CSCCc2ccncc2)cc1 | 0.403% [at 9.17 µM]
CCOC(=O)c1cc2cc(C)ccc2[nH]1 | 2.14%
Cn1c(=O)cc(OCCCC(=O)N2CCN(c3ccccn3)CC2)c2ccccc21 | 15.3%
COc1ccccc1-n1c(CNC(=O)c2ccccc2)nnc1SCC(=O)Nc1nnc(C)s1 | -3.39%
COc1ccccc1-c1nc(NCCNC(C)=O)c2ccccc2n1 | 2.52%
CCc1ccc(-c2nnn(Cc3nc4ccccc4s3)n2)cc1 | -6.9%
CC(=O)OCC(=O)[C@@]1(O)CC[C@@H]2[C@H]3CCC4=CC(=O)C=C[C@]4(C)[C@]3(F)[C@@H](O)C[C@@]21C | 14% [at 20.5 µM]
CCC(=O)N1c2ccc(S(=O)(=O)CCC(=O)N3CCN(c4ccccc4)CC3)cc2CC1C (stereo not drawn) | 2.7%
CN(C)c1nc2n(c(=O)n1)CCO2 | -3.46%
c1ccc(CCN2CCN=C2Cc2ccccc2)cc1 | -3.08% [at 9.17 µM]
COc1ccccc1N1CCN(C(=O)c2cc(-c3ccc(Cl)c(Cl)c3)on2)CC1 | -2.38%
Cc1nc(NC(=O)CCC(=O)O)sc1C(=O)N(C)C | 2.7%
CN1CCN(CCCNC(=O)c2cc3c(=O)oc4ccccc4c3s2)CC1 | -2.5%
COc1ccc(CC(=O)Nc2nc3n(n2)C(c2ccccc2)CC(=O)N3)cc1OC (stereo not drawn) | 4.29%
COc1c(C)c2c(c(O)c1C/C=C(\C)CCC(=O)O)C(=O)OC2 | inactive
CN(C)CCSS(=O)(=O)O | 9.1% [at 9.17 µM]
CCCn1c(C)nc2c(NCCCCN(CC)CC)nc(C)nc21 | -5.45%

SMILES | activation (GFP accumulation)
CCOC(=O)N1CCN(C(=O)Cc2ccc(-n3c(=S)[nH]c4ccccc4c3=O)cc2)CC1 | -2.38%
CCN(CC)CCCCn1c(-c2ccccc2)nc2c(N3CCOCC3)nc(C)nc21 | 3.9%
CCN(Cc1ccncc1)C(=O)c1cccc(S(=O)(=O)N2CCOCC2)c1 | -14.4%
CN(C)CC/C=C1\c2ccccc2CSc2ccccc21 | 6.11% [at 20.5 µM]
CC[C@@H]1Cc2cc(O)ccc2C2=C1c1ccc(O)cc1C[C@H]2CC | -4.8%
COc1ccc(C(=O)n2nc(-c3ccc(C)cc3)nc2N)cc1OC | 3.88%
O=C(C1CCC1)N1CCc2cc(S(=O)(=O)NCc3cccnc3)ccc21 | -8.71%
CC(C)CNC(=O)c1cc(-c2ccc(Br)cc2)on1 | -3.89%
CCn1c(CNC(=O)c2ccc(OC)c(OC)c2)nnc1SCC(=O)Nc1ccccc1 | 6.19%
COCCNC(=O)c1snc2ccc(Cl)cc12 | -1.98%
O=C(c1cc(C(F)(F)F)cc(C(F)(F)F)c1)N1CCC[C@@]2(CCN(c3ccccn3)C2)C1 | -8.01%
COc1ccc(CCNC(=O)CSc2nc(C)nc3c2oc2ccccc23)cc1OC | -5.16%
Cc1nnc(SCC(=O)NCc2ccccc2)s1 | 3.12%
COc1ccc2nccc(C(=O)O)c2c1 | -8.23% [at 20.5 µM]
COC(=O)c1cc(NC(=O)CN2CCC(C(N)=O)(N3CCCCC3)CC2)cc(C(=O)OC)c1 | -2.5%
COc1ccc(N(Cc2cc3cc(OC)ccc3[nH]c2=O)S(C)(=O)=O)cc1 | 7.12%
O=C(CN1CCOCC1)N1CCCc2c1c(=O)oc1ccc(OCc3ccccc3)cc21 | -1.85%
O=C(O)/C(=C/c1c(C(=O)O)[nH]c2cc(Cl)cc(Cl)c12)c1ccccc1 | 0%
CCCn1c(-c2ccc(F)cc2)nc2c(NC3CCN(Cc4ccccc4)C3)nc(C)nc21 (stereo not drawn) | -1.82%
COc1ccc(N(CC(=O)NC(C)(C)C)C(=O)c2ccco2)cc1 | 5.4%
CCOC(=O)c1cnc2sccn2c1=O | 6.99%
COC(=O)Cn1c(=NC(=O)CSCC(=O)Nc2cc(C)on2)sc2ccccc21 | -5.84%
Cc1ccc(C)c2[nH]c(=O)c(CCNC(=O)CC(C)C)cc12 | 2.17%
COc1cccc(Cn2c(=O)c(C)nc3cnc(Oc4ccccc4)nc32)c1 | 6.93%

SMILES | activation (GFP accumulation)
O=c1c(-c2ccc(F)cc2)nc2cnc(N3CCNCC3)nc2n1Cc1cccs1 | 13.9%
Cc1ccc(SCc2cc(=O)[nH]c(N3CCCCC3)n2)cc1 | 1%
CC(=O)Oc1ccc(C(=O)Nc2nccs2)cc1 | 10.5%
CCn1c(=O)cc(SCC(=O)NCc2ccc3c(c2)OCO3)c2ccccc21 | -2.7%
Oc1cc2c(cc1O)CN(C(=S)NCCc1ccc(Cl)cc1)CCC2 | inactive
Cc1ccc(-c2c3c(=O)n(C)c(=O)n(C)c3cn2-c2ccccc2O)cc1 | -3.34%
CCCCn1nnnc1NCc1cc(OC)c(OC)c(OC)c1 | 2.65%
CC(N)=NCc1cccc(CN)c1 | inactive
CN1C(=O)C[C@H](c2ccccc2)C1=O | 12.7% [at 20.5 µM]
Nc1nc2c(ncn2[C@H]2CC[C@@H](CO)O2)c(=O)n1C(=O)c1ccccc1 | -2.15% [at 9.17 µM]
Cc1ccc(-n2ncc3c2ncn2nc(-c4ccco4)nc32)c(C)c1 | -1.72%
CCCCC(=O)Nc1cc(C)c2c(=O)oc3ccccc3c2n1 | 0%
Cc1ccc(NC(=O)NCC(c2cccnc2)N2CCOCC2)cc1 (stereo not drawn) | 1.97%
COc1cc(C2C(C#N)=C(C)NC3=C2C(=O)CC(C)(C)C3)ccc1O (stereo not drawn) | -2.63%
COc1ccc(N2C(=O)c3cccc4cccc(c34)C2=O)nn1 | -0.94%
O=C(Nc1nsc(-c2ccccc2)n1)c1ccncc1 | 3.23%
C[N+](C)(C)CCCCCNCC12CC3CC(CC(C3)C1)C2 | -1.3%
CN(C)c1ccnc2sc3c(=O)n(Cc4ccccc4)cnc3c12 | 5.17%
O=C(O)CN(Cc1ccco1)S(=O)(=O)c1ccccc1 | 0%
CCOCCCNS(=O)(=O)Cc1ccccc1 | 5.26%
O=C(O)[C@H](CCc1ccccn1)c1ccccc1 | -6.91% [at 9.17 µM]
